Experimental data: PubChem BioAssay (NCATS)
Inconclusive results are not listed. The source made the active and inactive calls. Calls follow the shape of the dose curve; as a rule, active = well fitted inhibition curve with a large enough effect; inconclusive = small, poorly fitted or top-dose-only effect; inactive = flat fitted curve, though single readings scatter.

test system: CP194; experiment: qHTS profiling for inhibitors of Plasmodium falciparum proliferation (AID 504749); also: nearly all actives have a fitted effect of over 60% in size; details: P. falciparum in erythrocytes, SYBR Green DNA, 72 h; series mostly up to 28.7 µM
Method in brief: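 Each compound contacts P. falciparum-infected red blood cells for 72 h at 37 C; lysis buffer (Tris, EDTA, saponin, Triton X, SYBR Green I) is added and fluorescence measured next morning; values normalized to controls.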
Potency is read from the fitted curve at half-maximal effect.

Potency, inactive:
CCCCCCCCCCCCCCCC(=O)OC[C@H](O)[C@H]1OC[C@@H](O)[C@@H]1O
C[C@H]1OC(OC2C(O)[C@@H](O)C(OC3C(O)[C@@H](O)C(O)O[C@@H]3CO)O[C@@H]2CO)[C@H](O)C(O)C1N[C@H]1C=C(CO)[C@@H](O)[C@H](O)C1O (some centres not stated)
CCN(CC)CC(=O)Nc1c(C)cc(C)cc1C
CC(=O)N[C@H]1[C@H](O[C@@H]2c3ccc(c(Cl)c3)Oc3cc4cc(c3O[C@@H]3O[C@H](CO)[C@@H](O)[C@H](O)C3C)Oc3ccc(cc3Cl)C[C@H]3NC(=O)[C@@H](N)c5ccc(O)c(c5)Oc5cc(O)cc(c5)[C@H](NC3=O)C(=O)N[C@H]4C(=O)N[C@H]3C(=O)N[C@@H]2C(=O)N[C@@H](C(=O)O)c2cc(O)cc(O[C@H]4O[C@H](CO)[C@@H](O)C(O)[C@@H]4O)c2-c2cc3ccc2O)O[C@H](CO)[C@@H](O)[C@@H]1O (some centres not stated)
NC(=O)c1ncn(C2OC(CO)C(O)C2O)c1N (configuration not stated)
CC1(Cn2ccnn2)[C@H](C(=O)O)N2C(=O)C[C@H]2S1(=O)=O (some centres not stated)
CN(C)CC/C=C1\c2ccccc2COc2ccc(CC(=O)O)cc21
CCCC(=O)O[C@]1(C(=O)COC(C)=O)CC[C@H]2C3C[C@H](F)C4=CC(=O)C=CC4(C)[C@@]3(F)[C@@H](O)CC21C (some centres not stated)
OCCN1CC(O)C(O)C(O)C1CO (configuration not stated)
CC(CCC(=O)O)C1CCC2C3C(=O)C[C@@H]4CC(=O)CC[C@@]4(C)C3CC(=O)[C@]12C (some centres not stated)
O=C(OC[C@@H]1O[C@@](O)(COC(=O)c2cccnc2)[C@H](OC(=O)c2cccnc2)[C@H]1OC(=O)c1cccnc1)c1cccnc1
O=[N+]([O-])O[C@H]1CO[C@H]2[C@@H]1OC[C@H]2O
COc1cccc(OC)c1C(=O)NC1C(=O)N2C1SC(C)(C)C2C(=O)O (configuration not stated)
NC[C@@H]1O[C@H](OC2[C@@H](CO)O[C@@H](OC3[C@H](O)[C@H](N)C[C@H](N)[C@H]3OC3O[C@H](CO)[C@@H](O)[C@H](O)[C@@H]3N)[C@H]2O)C(N)[C@H](O)[C@@H]1O (some centres not stated)
Cc1ccc(S(=O)(=O)NC(=O)NC(C)Cc2ccccc2)cc1 (configuration not stated)
OCCOC[C@H]1O[C@H](OCCO)[C@H](OCCO)[C@@H](OCCO)[C@@H]1OCCO (tested in a mixture with another compound)
C[S+](C)CC[C@H](N)C(=O)O
CC[C@@H]1/C=C(\C)C[C@H](C)C[C@H](OC)[C@H]2O[C@@](O)(C(=O)C(=O)N3CCCC[C@H]3C(=O)O[C@H](/C(C)=C/[C@@H]3CC[C@H](Cl)[C@H](OC)C3)[C@H](C)[C@@H](O)CC1=O)[C@H](C)C[C@@H]2OC
NC(=O)C1CC2(NC(=O)NC2=O)c2cc(F)ccc2O1 (configuration not stated)
CN1[C@@H]2CC[C@@H]1CC(OC(=O)[C@H](CO)c1ccccc1)C2 (some centres not stated)
CCCCCCCCCCCC(=O)OCC(O)C1OCC(O)C1O (configuration not stated)
C/C1=C2/[N-]C(C(CC(N)=O)[C@@]2(C)CCC(=O)NCC(C)OP(=O)([O-])O[C@H]2[C@@H](O)[C@@H](n3cnc4cc(C)c(C)cc43)O[C@@H]2CO)[C@]2(C)N=C(/C(C)=C3N=C(/C=C4N=C1C(CCC(N)=O)C\4(C)C)[C@@H](CCC(N)=O)[C@]\3(C)CC(N)=O)[C@@H](CCC(N)=O)[C@]2(C)CC(N)=O.CC(=O)O.[Co] (some centres not stated)

Potency, active:
CCCCC(=O)OCC(=O)[C@]1(O)Cc2c(O)c3c(c(O)c2[C@H](OC2CC(NC(=O)C(F)(F)F)C(O)C(C)O2)C1)C(=O)c1c(OC)cccc1C3=O (some centres not stated) 3010 nM
C[C@H]1[C@@H](OC(=O)CCC(=O)O)OC2OC3(C)CC[C@H]4[C@H](C)CC[C@@H]1[C@@]24OO3 (some centres not stated) 6 nM
COc1cc2c(cc1O)CCN[C@@]21CS[C@H]2c3c(OC(C)=O)c(C)c4c(c3C(COC1=O)N1C2C2c3c(cc(C)c(OC)c3O)CC([C@@H]1O)N2C)OCO4 (some centres not stated) 1.3 nM
C[n+]1c2cc(N)ccc2cc2ccc(N)cc21 1200 nM
CC[C@@]1(O)C[C@H](O[C@H]2C[C@@H](N(C)C)[C@@H](O[C@H]3C[C@@H](O)[C@@H](O[C@H]4CCC(=O)[C@@H](C)O4)[C@@H](C)O3)[C@@H](C)O2)c2c(cc3c(c2O)C(=O)c2c(O)cccc2C3=O)[C@H]1C(=O)OC 953 nM
